HCMV inh: blocks human cytomegalovirus replication. 4.5% of 410,000 active. HFF cells, HCMV-luciferase reporter, 72 h; active compounds read low. activity change, negative = inhibition, % at 57.5 µM; in the data active = activity change below about -60%; inconclusive = no clear call, values can overlap the other calls; inactive = above about -39%
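After 16 h attachment at 37C, HFF cells received test compound and HCMV-luciferase (1 PFU/cell); reporter luminescence read 72 h later, data normalized against buffer-only and known inhibitor Salinomycin.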
HCV inh: inhibitors of hepatitis C virus infection. AID 651820. Potency, µM (top dose mostly 41.8 µM), without a hit: top-dose activity change, negative = inhibition, hits mostly inhibitors. 3.4% of 340,000 active. Huh7.5.1 HCVcc-Cre infection, luciferase reporter, 44 h; note: potency is the fitted concentration of half-maximal effect
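Antiviral activity was scored by luciferase reporter output from cells infected with HCVcc-Cre (~0.5 moi) in presence of compound, 44 h infection period, cells seeded 1,000/well 4 h prior.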
Pf growth 96h: P. falciparum growth inhibition at 96 hours; P. falciparum luciferase reporter growth, 96 h; Potency, µM (highest dose often 28.7 µM), for inactives: at the highest dose activity change, negative = inhibition, most hits filed as inhibitors; 6.9% of 320,000 active; AID 504834; note: potency is the fitted concentration of half-maximal effect
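Plates of compound plus infected erythrocytes (2% hematocrit, 0.05% parasitemia final) incubate 96 hours, 37 C, 5% CO2. Detection reagent added; reduced luminescence from the parasites' luciferase reporter flags inhibition.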
Pf growth 48h: inhibits P. falciparum growth in the first generation, 48 h; P. falciparum luciferase growth in erythrocytes, 48 h; Potency, µM (highest dose often 28.7 µM), without a hit: top-dose activity change, negative = inhibition, actives largely listed as inhibitors; 5.9% of 310,000 active; note: potency is the fitted concentration of half-maximal effect
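Luminescence readout; reporter = integrated firefly luciferase in P. falciparum. RBC culture at 2% hematocrit, 0.1% parasitemia final, 37 C/5% CO2; decreased signal taken as growth inhibition.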
* hit, by the source's call; u = inconclusive; x = no result given; ! = a repeat was not active; [ ] = another dose, or the depositor's remark. An excerpt weighted towards active compounds, which were near 13% of everything screened. Unless noted, calls come from the whole dose curve; as a rule, active = well fitted inhibition curve with a large enough effect; inconclusive = small, poorly fitted or top-dose-only effect, or another doubt; inactive = no such curve, though single readings can be large or run the other way. % is set by controls: 0 for no effect and ±100 for the full control effect.

SMILES	HCMV inh	HCV inh	Pf growth 96h	Pf growth 48h
COc1ccc(NC(=S)NC(NC(=O)c2cccc(Cl)c2)C(Cl)(Cl)Cl)c([N+](=O)[O-])c1 (stereo not drawn)	-88*	11µM*!	u	3.3µM*
COCCC(C(=O)Oc1c(C(C)(C)C)cc(C)cc1C(C)(C)C)c1ccccc1 (stereo not drawn)	-1	8%	5.2µM*	8.3µM*
Cc1ccc2c(CNCCc3ccco3)c(C(=O)O)n(Cc3ccc(F)cc3)c2c1	-109*	x	x	x
CCOC(=O)c1c(S(=O)(=O)N2CCCC(C(=O)Nc3ncccc3C)C2)c(C)n(C)c1C (stereo not drawn)	1	3%	12µM*	5%
CCc1ccc(Oc2c(C(F)(F)F)oc3c(CN4CCC(C)CC4)c(O)ccc3c2=O)cc1	2	x	x	x
Cc1ccc(S(=O)(=O)CC(=O)Nc2sc3c(c2C#N)CCCC3)cc1	0	x	x	x
COc1ccc2sc(C)nc2c1NC(C)=O	-17	-4%	u	-9%
COc1ccc(NC(=O)CN(C)C(=O)c2cn(-c3ccccc3)nc2-c2ccc(OC)cc2)cc1	-24	0%	u	13µM*
COc1ccc(Cl)cc1NC(=O)CNc1ccccc1CN(C)C1CCCCC1	3	-28%	u	u
CCOc1ccc(CCNS(=O)(=O)c2c(C)nc3sc(C)cn3c2=O)cc1OCC	28	x	x	x
Cc1ccc(CN2C(=O)C3CCCN3c3ccc(C#N)cc32)cc1 (stereo not drawn)	x	x	1.7µM*	u
CCCc1nc2ccc(NC(C)=O)cc2c(=O)n1Cc1ccccc1Cl	29	-16%	-20%	u
Cc1ccc(CNc2ccc3c(c2)OCO3)cc1	x	10µM*	-12%	u
CCCn1c2ccccc2c2cnn(CC(=O)NCCCN(Cc3ccccc3)C(C)C)c(=O)c21	-20	x	x	x
COc1ccc2[nH]c3c(c2c1)CCN1C(=O)N([C@@H](C)C(=O)NCc2ccccc2)C(=O)[C@]31C	14	-24%	u	u
CCOC(=O)c1c(CN(C)C)oc2cc(CN(C)C)c(O)c(CSc3ccccc3)c12	-4	-22%	2.3µM*	0.37µM*
C[C@@H]1CN([C@@H](C)CO)C(=O)CCCn2cc(nn2)CO[C@H]1CN(C)C(=O)C1CC1	3	x	x	x
O=C(Nc1ccccc1)C1=C[C@H](c2coc3ccccc3c2=O)C[C@H](OCc2ccc(CO)cc2)O1	-1	-26%	u	u
Cc1nc(SCC(=O)c2ccccc2)c(C#N)c(-c2ccco2)c1C(=O)NCc1ccco1	u	u	u	9.3µM*
Cc1cc(NC(=O)c2cc3ccccc3o2)cc(C)c1OCC(=O)N1CCOCC1	-11	u	38%	-12%
O=C(Nc1ncccn1)C12CC3CC(CC(C3)C1)C2	7	-5%	-4%	-3%
Cc1nc(N2CCOCC2)c2c(C(=O)Nc3cccc(C(F)(F)F)c3)c(C)oc2n1	-27	x	x	x
C#CCOCCOCCOCCNc1nc(N2CCN(C(=O)CCCCCCCCCCNC(=O)[C@@H](CCC(=O)O)n3cc(CCCCCN)nn3)CC2)nc(N2CCN(C(=O)CCCCCCCCCCNC(=O)[C@H](CO)n3cc(CCCSC)nn3)CC2)n1	x	0%	u	4.7µM*
O=C(CN1C(=O)COc2ccccc21)c1cccc(Cl)c1	-8	x	u	10%
Cn1c(NCCOc2ccccc2Cl)nc2cc(-c3ccc(F)cc3)sc2c1=O	-29	x	x	x
SMILES	HCMV inh	HCV inh	Pf growth 96h	Pf growth 48h
Cc1cc(C(=O)CN2C(=O)NC3(CCCc4ccccc43)C2=O)c(C)n1Cc1ccco1 (stereo not drawn)	x	u	x	1.7µM*
O=C(NNC(=S)NCc1ccccc1)c1ccc2c(c1)OCO2	-65*	16%	4%	25%
CCn1c(CN2CCCCC2)nc2cc(NC(=O)COc3ccc([N+](=O)[O-])cc3)ccc21	-23	x	x	x
C=CCN1[C@@H](C)[C@H](c2ccccc2)Oc2cccc(NCC(C)C)c2S1(=O)=O	-23	x	x	x
CCN(CC)c1ccc(/C=C(\C#N)c2ccccn2)cc1	x	14µM*	-92%	-63%
Cc1ccc(NC(=O)C(c2ccccc2)N2CCN(CC(=O)NC3CC3)CC2)cc1 (stereo not drawn)	-10	-28%	u	13µM*
CC(C)CCSc1nc2c(c(=O)n(C)c(=O)n2C)n1Cc1ccccc1Cl	32	x	x	x
CCOC(=O)c1cc(-c2ccco2)nc2c1c(C)nn2-c1ccccc1	12	-7%	14%	9.3µM*
Cc1cc(C(=O)Nc2cccc3ccccc23)n(-c2ccccc2)n1	89	-6%	3.3µM*	-13%
CCOc1ccc(Nc2c(S(=O)(=O)c3ccc(Cl)cc3)cnc3ccc(OCC)cc23)cc1	-26	x	x	x
COc1cccc(N2CC(C(=O)NNC(=O)c3ccc(Cl)cc3)CC2=O)c1 (stereo not drawn)	3	22%	5.9µM*	0%
O=C(CSc1nc2cc(Cl)c(Cl)cc2[nH]1)c1ccc2c(c1)OCO2	24	-12%	4.7µM*	4.1µM*
CN1CCN(C(=O)c2ccc3c(c2)N(Cc2cccc(Cl)c2)C(=O)c2ccccc2S3(=O)=O)CC1	u	-20%	12µM*	u
COc1cccc2cc(C(=O)N3CCCCCCC3)c(=O)oc12	-2	15%	1%	u
N#Cc1ccc(OCC(=O)N2CCN(S(=O)(=O)c3cccc(Cl)c3)CC2)cc1	-6	-22%	9.3µM*	u
O=C(c1ccc(F)cc1F)N1CCCC(c2nc(-c3ccc(F)cc3)no2)C1 (stereo not drawn)	-22	11µM*	20%	22%
COc1ccc(N2CCN(c3nc(NCCc4ccc(OC)c(OC)c4)nc(OC)n3)CC2)cc1	-90*	11µM*	x	u
Cc1cc(NC(=O)c2ccc(Br)c(S(=O)(=O)N3CCCC3)c2)no1	-69*	u	x	10µM*
COc1ccc(/C(C)=N/Nc2nc(C)cc(-c3ccccc3)n2)cc1	-94*	10µM*	x	x
CC(Oc1ccc(Br)cc1)C(=O)Nc1cc(S(=O)(=O)N2CCOCC2)ccc1N1CCCC1 (stereo not drawn)	-26	0%[8.37 µM]	13µM*	u
O=C(NCc1ccco1)c1c(O)c2cccc3c2n(c1=O)CCC3	-11	9%	13µM*	13%
O=C(NC1CCCCCC1)C1CCN(c2nc3ccccc3o2)CC1	-74*	-8%	0%	u
O=c1c2sc3ccccc3c2n(Cc2ccc(F)cc2Cl)c(=O)n1Cc1ccccc1	19	x	x	x
CC(NC(=O)c1cc(-c2ccc3c(c2)OCO3)nc2ccccc12)C(C)(C)C (stereo not drawn)	-36	-2%	u	x
CC(=O)NC(=S)Nc1ccc(NC(=S)NC(=O)c2cccs2)cc1	9	-5%	46%	u
O=C(N/N=C/C=C/c1ccccc1[N+](=O)[O-])c1ccncc1	18	-1%	46%	46%
CCCc1cc(=O)oc2cc(OCC(=O)NCCN3CCOCC3)c(Cl)cc12	-79*	x	x	x
C[C@H](NC(=O)OC(C)(C)C)c1nnc(SCc2c(F)cccc2Cl)o1	-78*	x	x	x

Compound activity as filed in PubChem.
